Results as given in PubChem BioAssay AID1159580 (chemical genetic matrix, 2015).
Screen size: about 5,500 compounds; about 2,000 (36%) were called active. Not shown: some 18% with an inconclusive outcome. Rule as the data show it: active = normalized growth mostly below about 0.91 (no sharp cut-off); inconclusive = no clear call, values can overlap the other calls; inactive = mostly above about 0.92. The list shows a part of the results.

Assay: chemical genetic growth profiling, strain panel (AID 1159580);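 also: tested at 20 µM; growth read once vehicle control cultures reached saturation at 30 °C; 1 = growth at the plate median or of vehicle wells; lower values mean less growth of the strain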
Conditions: S. cerevisiae deletion strains, growth OD

Measured: normalized growth

COc1cc(O)cc(O)c1C(C)=O
inactive: locus YHR030C, strain SLT2, stronger effect = lower value 0.969 | locus YHR079C, strain IRE1, stronger effect = lower value 0.981 | locus YJL095W, strain BCK1, stronger effect = lower value 0.984 | locus YJR066W, strain TOR1, stronger effect = lower value 0.916 | locus YLR113W, strain HOG1, stronger effect = lower value 0.971 | locus YNL183C, strain NPR1, stronger effect = lower value 0.907 | locus YOR231W, strain MKK1, stronger effect = lower value 0.985 | locus YPL256C, strain CLN2, stronger effect = lower value 0.97
